# Test results as given in article PMC8384837, “Expanding the binding specificity for RNA recognition by a PUF domain”.
# Target: PUM1 PUF domain R4-GPS (Homo sapiens, UniProt Q14671 828-1176, N971G;H972P;Q975S)
# Test: yeast three-hybrid, YBZ-1, SC-Leu-His + 0.5 mM 3-AT, 4 days
# Conditions: tags: N-Gal4 AD-HA kept; label: inside an RPR1-promoter hybrid RNA with tandem MS2 sites; ssRNA
# How it was run: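 The interaction score is the logarithmic change in variant frequency from input to selection. It uses log2, with a pseudocount of 1 for absent variants, and frequencies came from PCR-amplified, Illumina-sequenced repeat regions. The libraries were Pumilio-1 PUF domains randomized at the three base-contacting residues per repeat, co-expressed with matching RNA elements in strain YBZ-1 (LexA–MS2 coat fusion, HIS3 reporter). Plating lasted four days on SC-Leu (input) or SC-Leu-His + 0.5 mM 3-AT (selection).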
# PUM1 PUF domain R4-GPS, sequence (Q14671 828-1176 N971G/H972P/Q975S): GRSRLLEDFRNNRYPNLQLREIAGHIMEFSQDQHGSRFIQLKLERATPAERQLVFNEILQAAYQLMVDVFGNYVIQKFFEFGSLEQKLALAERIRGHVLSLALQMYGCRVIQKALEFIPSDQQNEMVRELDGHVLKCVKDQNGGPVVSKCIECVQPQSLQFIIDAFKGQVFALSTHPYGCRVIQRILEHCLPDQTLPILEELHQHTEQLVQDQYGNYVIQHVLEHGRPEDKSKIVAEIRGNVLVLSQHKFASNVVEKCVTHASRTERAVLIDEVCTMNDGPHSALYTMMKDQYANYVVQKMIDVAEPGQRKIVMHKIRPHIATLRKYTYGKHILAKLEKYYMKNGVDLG
row,Sequence,binding signal
1,GGCUAGAACUAGUGGAUCCCCCGGCGCCCGGCGGCUCGAGCCCGGGUAAGUGUAUAUAGUCUGCAUGCCGCCGGGCGCCAUGCCUGCAGGUCGACUCUAGAAAACAUG,2.94 log2 enrichment (interaction score)
2,GGCUAGAACUAGUGGAUCCCCCGGCGCCCGGCGGCUCGAGCCCGGGUAAGUGUAAAUAGUCUGCAUGCCGCCGGGCGCCAUGCCUGCAGGUCGACUCUAGAAAACAUG,4.4 log2 enrichment (interaction score)
3,GGCUAGAACUAGUGGAUCCCCCGGCGCCCGGCGGCUCGAGCCCGGGUAAGUGUACAUAGUCUGCAUGCCGCCGGGCGCCAUGCCUGCAGGUCGACUCUAGAAAACAUG,1.84 log2 enrichment (interaction score)
